# From PubChem BioAssay
# Several values for one entry are separate records, joined by “and”; a condition that tells them apart may be missing. Equal values may be shown once. Inconclusive results are not listed. Activity calls are given as the source filed them. Unless noted, no rule for the calls is given here.
# Tests used:
# [1] = compounds altering circadian rhythm period length – cell-based, LOPAC library, luminescence reporter (AID 2774); conditions: circadian reporter cells, at 7 µM, actives lie on both sides;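 also: values are relative to mean of DMSO wells on each plate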
# [2] = test system: Hepatitis C virus NS3 helicase; test: blockers of NS3h binding to ssDNA – biochemical, fluorescence polarization, LOPAC1280 library, primary screen (AID 687035; in the data active = inhibition above about 37%); conditions: Purified HCV NS3 helicase, Cy5-dT15 ssDNA binding fluorescence polarization; stronger effect = higher value; concentration not given here
# [3] = compounds altering Cy5-DNA-NS3h complex signal – biochemical, LOPAC1280, artefact control for HCV NS3 helicase inhibitor project (AID 687037); conditions: Cy5-DNA-NS3h complex fluorescence interference counterscreen
# [4] = test system: Aerobactin synthetase IucA (Klebsiella pneumoniae, hypervirulent); test: biochemical IucA inhibition screen of LOPAC library by absorbance (AID 1346212); conditions: IucA enzyme assay, absorbance (OD) readout; stronger effect = lower value;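 tested at 8 µM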;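 also: 100% = no compound wells and 0% = no enzyme wells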
# [5] = viability loss with induced miR-34 in A549 – imaging, A549 dox-inducible miR-34, nuclei and caspase counts, primary screen (AID 1347080;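 active = compounds whose cell count with miR-34 switched on is under 0.7 times the count with it off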); conditions: A549 miR-34 inducible, Hoechst nuclei count, 48 h
# [6] = blockers of cellular phospholipid synthesis – cell-based, LOPAC library, screen 4, primary screen (AID 1347384); conditions: animal cells, phospholipid biosynthesis inhibition screen; at 10 µM
# [7] = galactose survival enhancers in mitochondrial complex I cybrids – cell-based, galactose medium, ATP luminescence, primary screen (AID 1645843;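 active = z-score of at least 1.8 in each of two replicates, scored against plate mean and spread of sample wells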;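 also: positive z means more ATP and so rescue of galactose-driven cybrid death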); conditions: complex I mutant cybrid cells, 72 h, stronger effect = higher value
# [8] = viability loss in pontine glioma line – cell-based, SU-DIPG-XVII, MIPE5.0, CellTiter-Glo, qHTS, dose response (AID 1347060; cut-off not given, nearly all actives have AC50 up to about 26 µM;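 also: cells exposed to compound for 48 hours before viability readout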); conditions: CellTiter-Glo ATP luminescence
# [9] = viability loss in pontine glioma line – cell-based, SU-DIPG-XIII, MIPE4.0, CellTiter-Glo, qHTS, dose response (AID 1347061; cut-off not given, nearly all actives have AC50 up to about 37 µM;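 also: cells exposed to compound for 48 hours before readout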); conditions: CellTiter-Glo ATP luminescence
# [10] = viability loss in pontine glioma line – cell-based, JHH-DIPG-1, MIPE4.0, CellTiter-Glo, qHTS, dose response (AID 1347062; cut-off not given, nearly all actives have AC50 up to about 27 µM;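 also: cells exposed to compound for two days before readout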); conditions: JHH-DIPG-1 viability, CellTiter-Glo ATP luminescence
# [11] = viability loss in pontine glioma line – cell-based, SU-DIPG-IV, MIPE4.0, CellTiter-Glo, qHTS, dose response (AID 1347063; cut-off not given, nearly all actives have AC50 up to about 30 µM;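 also: compound exposure lasted 48 hours before the viability readout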); conditions: CellTiter-Glo ATP luminescence
# [12] = viability loss in pontine glioma line – cell-based, SU-DIPG-XIII, MIPE5.0, CellTiter-Glo, qHTS, dose response (AID 1347064; cut-off not given, nearly all actives have AC50 up to about 23 µM;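 also: cells exposed to compound for 48 hours before the viability read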); conditions: CellTiter-Glo ATP luminescence
# [13] = viability loss in pontine glioma line – cell-based, SU-DIPG-XXV, MIPE5.0, CellTiter-Glo, qHTS, dose response (AID 1347065; cut-off not given, nearly all actives have AC50 up to about 26 µM;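 also: cells exposed to compound for 48 hours before ATP readout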); conditions: CellTiter-Glo ATP luminescence
# [14] = growth inhibition of DIPG cells – cell-based, MIPE4.0 library, CellTiter-Glo luminescence, qHTS (AID 1347066; cut-off not given, nearly all actives have AC50 up to about 30 µM;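 also: cells exposed to compound for 48 hours before readout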); conditions: SU-DIPG-VI viability, CellTiter-Glo ATP luminescence
# [15] = growth inhibition of DIPG cells – cell-based, MIPE5.0 library, qHTS (AID 1347068; cut-off not given, nearly all actives have IC50 up to about 30 µM;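 also: cells exposed to compound for 48 hours before viability readout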); conditions: SU-DIPG-XXV viability
# [16] = chitosan synthesis blockers in C. neoformans – flow cytometry, Cibacron Brilliant Red staining (AID 1347148); conditions: Cryptococcus neoformans chitosan, stronger effect = lower value; at 10 µM unless noted;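 also: compound exposure lasted three days at 37 degrees C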
# [17] = compounds altering viability of human ES cells (AID 493140); conditions: human embryonic stem cell survival screen; stronger effect = higher value;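 also: cells exposed to compounds for four days before counting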
# [18] = MELAS cybrid and Rieske KO viability enhancers – cell-based, MELAS cybrids, Rieske KO mouse fibroblasts, CellTiter-Glo, primary screen (AID 1508586;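 active = mean z-score across replicates of 1.96 or higher in either the MELAS or the Rieske mutant cell line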;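 also: z relative to plate mean and SD of compound and empty wells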); conditions: low glucose
# [19] = measured here: relative caspase fold change +Dox/-Dox
# [20] = measured here: total cells with miR-34 induction, stronger effect = lower value
# [21] = measured here: total cells without miR-34 induction
# [22] = MELAS cybrid survival, CellTiter-Glo 48 h, stronger effect = higher value
# [23] = Rieske KO mouse fibroblast survival, CellTiter-Glo 72 h
compound,measurement,setting,value
NC(Cc1cc(O)c(O)cc1O)C(=O)O (configuration not stated),period change,[1],0.12 h (inactive)
same,inhibition,[2],22% (inactive)
same,fluorescence ratio (interference),[3],0.9 (inactive)
same,remaining activity,[4],96.6% (inactive)
same,fold change,[5]; stronger effect = lower value,1.05 (inactive)
same,fold change,[5]; [19],0.814
same,cell count,[5]; [20],9010
same,cell count,[5]; [21],8570
same,outcome,[6],inactive
same,z-score,[7],-0.345 (inactive)
CCCN(CCC)[C@H]1CCc2c(F)ccc(O)c2C1,period change,[1],-0.075 h (inactive)
same,inhibition,[2],-4% (inactive)
same,fluorescence ratio (interference),[3],1 (inactive)
same,remaining activity,[4],115% (inactive)
same,fold change,[5]; stronger effect = lower value,1.05 (inactive)
same,fold change,[5]; [19],1.11
same,cell count,[5]; [20],10100
same,cell count,[5]; [21],9610
same,outcome,[6],inactive
same,z-score,[7],-0.33 (inactive)
C/C=C(/C)C(=O)O[C@H]1C(C)=C2[C@H]([C@@H]1OC(=O)CCCCCCC)[C@@](C)(OC(C)=O)C[C@H](OC(=O)CCC)[C@@]1(O)[C@H]2OC(=O)[C@@]1(C)O,period change,[1],9.62 h (inactive)
same,inhibition,[2],-3% (inactive)
same,fluorescence ratio (interference),[3],1 (inactive)
same,remaining activity,[4],86.6% (inactive)
same,AC50,[8],52.5 nM (active)
same,AC50,[9],590 nM (active)
same,AC50,[10],46.9 nM (active)
same,AC50,[11],7.43 nM (active)
same,AC50,[12],295 nM (active)
same,AC50,[13],23.5 nM (active)
same,AC50,[14],105 nM (active)
same,IC50,[15],1320 nM (active)
same,fold change,[5]; stronger effect = lower value,1.93 (inactive) and 1.56 (inactive)
same,fold change,[5]; [19],0.132 and 0.916
same,cell count,[5]; [20],662 and 522
same,cell count,[5]; [21],343 and 336
same,fold fluorescence,[16],5.31 [at 76.8 µM] (inactive)
same,outcome,[6],inactive
same,z-score,[7],-1.38 (inactive)
CCCN1CCc2cc(O)cc3c2[C@H]1Cc1ccc(O)c(O)c1-3,period change,[1],0.415 h (inactive)
same,inhibition,[2],1% (inactive)
same,fluorescence ratio (interference),[3],1 (inactive)
same,remaining activity,[4],99.8% (inactive)
same,fold change,[5]; stronger effect = lower value,0.922 (inactive)
same,fold change,[5]; [19],1.32
same,cell count,[5]; [20],9400
same,cell count,[5]; [21],10200
same,outcome,[6],inactive
same,z-score,[7],-0.965 (inactive)
CCCN(CCC)[C@@H]1CCc2ccc(O)cc2C1,period change,[1],0.12 h (inactive)
same,inhibition,[2],0% (inactive)
same,fluorescence ratio (interference),[3],1.1 (inactive)
same,remaining activity,[4],125% (inactive)
same,fold change,[5]; stronger effect = lower value,0.992 (inactive)
same,fold change,[5]; [19],1.38
same,cell count,[5]; [20],9820
same,cell count,[5]; [21],9900
same,outcome,[6],inactive
same,z-score,[7],-0.195 (inactive)
CC(C)C[C@H](NP(=O)(O)O[C@@H]1O[C@@H](C)[C@H](O)[C@@H](O)[C@H]1O)C(=O)N[C@@H](Cc1c[nH]c2ccccc12)C(=O)O,remaining activity,[4],89.8% (inactive)
CC(C)(C)c1cc(C=C(C#N)C#N)cc(C(C)(C)C)c1O,period change,[1],1.05 h (inactive)
same,survival,[17],76 (inactive)
same,inhibition,[2],0% (inactive)
same,fluorescence ratio (interference),[3],1 (inactive)
same,remaining activity,[4],101% (inactive)
same,fold change,[5]; stronger effect = lower value,1.14 (inactive) and 1.05 (inactive) and 0.984 (inactive)
same,fold change,[5]; [19],0.636 and 2.12 and 0.899
same,cell count,[5]; [20],1430 and 1570 and 1940
same,cell count,[5]; [21],1250 and 1490 and 1970
same,fold fluorescence,[16],9.17 [at 177.1 µM] (inactive)
same,outcome,[6],active
same,z-score,[18]; [22],0.224 (inactive)
same,z-score,[18]; [23],-0.362
same,z-score,[7],-1.27 (inactive)
CC1(C(=O)O)C2CCC(O2)C1(C)C(=O)O (configuration not stated),period change,[1],0.3 h (inactive)
same,survival,[17],0.417 (inactive)
same,inhibition,[2],-5% (inactive)
same,fluorescence ratio (interference),[3],1 (inactive)
same,remaining activity,[4],118% (inactive)
same,fold change,[5]; stronger effect = lower value,0.789 (inactive)
same,fold change,[5]; [19],1.91
same,cell count,[5]; [20],286
same,cell count,[5]; [21],362
same,outcome,[6],inactive
same,z-score,[7],-1.46 (inactive)
NC(=O)CN1CC(O)CC1=O (configuration not stated),period change,[1],0.03 h (inactive)
same,inhibition,[2],-2% (inactive)
same,fluorescence ratio (interference),[3],1 (inactive)
same,remaining activity,[4],115% (inactive)
same,fold change,[5]; stronger effect = lower value,1.04 (inactive) and 0.877 (inactive)
same,fold change,[5]; [19],1.56 and 1.01
same,cell count,[5]; [20],10800 and 8840
same,cell count,[5]; [21],10500 and 10100
same,outcome,[6],inactive
same,z-score,[18]; [22],-0.221 (inactive)
same,z-score,[18]; [23],-0.154
same,z-score,[7],0.605 (inactive)
